Measured values reported in PubChem BioAssay AID1159580 (chemical genetic matrix, 2015).
“And” between values parts separate entries of the source, which are not always exact repeats. Equal values may be shown once. In all, about 5,500 compounds went through this assay and about 2,000 (36%) were called active. Inconclusive results (about 18%) are left out. No stated cut-off is given here; in the data, active means normalized growth mostly below about 0.91 (no sharp cut-off); inconclusive means no clear call, values can overlap the other calls; inactive means mostly above about 0.92. This is one part of the list.

Assay: chemical genetic growth profiling, strain panel (AID 1159580);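 further: tested at 20 µM; growth read once vehicle control cultures reached saturation at 30 °C; 1 = growth at the plate median or of vehicle wells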
Details: S. cerevisiae deletion strains, growth OD

Measured: normalized growth

CCS(=O)(=O)CCn1c([N+](=O)[O-])cnc1C
inactive: locus YAL013W, strain DEP1, stronger effect = lower value 1.03 | locus YAL021C, strain ccr4, stronger effect = lower value 0.999 | locus YAL026C, strain drs2, stronger effect = lower value 0.995 | locus YAL030W, strain snc1, stronger effect = lower value 1.01 | locus YBL061C, strain skt5, stronger effect = lower value 1.01 | locus YBR009C, strain hhf1, stronger effect = lower value 0.962 | locus YBR021W, strain FUR4, stronger effect = lower value 1.01 | locus YBR023C, strain chs3, stronger effect = lower value 0.998 | locus YBR171W, strain sec66, stronger effect = lower value 1 | locus YBR229C, strain ROT2, stronger effect = lower value 1.01 | locus YBR231C, strain swc5, stronger effect = lower value 1 | locus YBR279W, strain paf1, stronger effect = lower value 0.985 | locus YCL011C, strain gbp2, stronger effect = lower value 1 | locus YCL016C, strain dcc1, stronger effect = lower value 1.02 | locus YCL029C, strain bik1, stronger effect = lower value 1.01 | locus YCL061C, strain MRC1, stronger effect = lower value 1.01 | locus YCL069W, strain vba3, stronger effect = lower value 0.974 | locus YCR088W, strain abp1, stronger effect = lower value 0.986 | locus YDL005C, strain med2, stronger effect = lower value 1.01 | locus YDL035C, strain GPR1, stronger effect = lower value 1.04 | locus YDL040C, strain nat1, stronger effect = lower value 0.995 | locus YDL074C, strain BRE1, stronger effect = lower value 1.06 | locus YDL101C, strain DUN1, stronger effect = lower value 1.01 | locus YDL134C, strain PPH21, stronger effect = lower value 1 | locus YDL185W, strain tfp1, stronger effect = lower value 1.02 | locus YDL192W, strain arf1, stronger effect = lower value 1.01 | locus YDR001C, strain nth1, stronger effect = lower value 0.991 | locus YDR069C, strain doa4, stronger effect = lower value 0.977 | locus YDR101C, strain arx1, stronger effect = lower value 1.01 | locus YDR137W, strain rgp1, stronger effect = lower value 0.957 | locus YDR150W, strain NUM1, stronger effect = lower value 1.02 | locus YDR159W, strain sac3, stronger effect = lower value 0.965 | locus YDR162C, strain NBP2, stronger effect = lower value 1.02 | locus YDR195W, strain ref2 0.952 | locus YDR297W, strain sur2, stronger effect = lower value 1 | locus YDR318W, strain mcm21, stronger effect = lower value 1.04 | locus YDR334W, strain swr1, stronger effect = lower value 0.966 | locus YDR335W, strain msn5, stronger effect = lower value 0.993 | locus YDR388W, stronger effect = lower value 1.01 | locus YDR392W, strain spt3, stronger effect = lower value 1.02 | locus YDR502C, strain sam2, stronger effect = lower value 1.01 | locus YEL003W, strain gim4, stronger effect = lower value 0.995 | locus YEL037C, strain rad23, stronger effect = lower value 0.981 | locus YEL061C, strain CIN8 (second series), stronger effect = lower value 0.998 | locus YEL061C, strain CIN8, stronger effect = lower value 1.01 | locus YER015W, strain faa2, stronger effect = lower value 1 | locus YER016W, strain bim1, stronger effect = lower value 1.01 | locus YER110C, stronger effect = lower value 1.02 | locus YER111C, strain swi4, stronger effect = lower value 1.02 | locus YER155C, strain BEM2 (second series), stronger effect = lower value 0.99 | locus YER155C, strain BEM2, stronger effect = lower value 0.996 | locus YER167W, strain BCK2, stronger effect = lower value 1.05 | locus YFR010W, strain ubp6, stronger effect = lower value 0.967 | locus YGL078C, strain dbp3, stronger effect = lower value 1 | locus YGL086W, strain mad1, stronger effect = lower value 1.05 | locus YGL167C, strain pmr1, stronger effect = lower value 0.994 | locus YGL173C, strain kem1, stronger effect = lower value 1.02 | locus YGL227W, strain vid30, stronger effect = lower value 1 | locus YGL240W, strain doc1, stronger effect = lower value 0.977 | locus YGL248W, strain PDE1, stronger effect = lower value 1 | locus YGL253W, strain hxk2, stronger effect = lower value 0.997 | locus YGR078C, strain PAC10, stronger effect = lower value 1.03 | locus YGR135W, strain pre9, stronger effect = lower value 1.01 | locus YGR229C, strain SMI1, stronger effect = lower value 1.02 | locus YGR252W, strain gcn5, stronger effect = lower value 1.01 | locus YHR013C, strain ard1, stronger effect = lower value 1.04 | locus YHR027C, strain rpn1, stronger effect = lower value 1.01 | locus YHR030C, strain SLT2, stronger effect = lower value 1.01 and 0.981 | locus YHR079C, strain IRE1 (second series), stronger effect = lower value 1.02 | locus YHR079C, strain IRE1, stronger effect = lower value 0.957 | locus YHR094C, strain hxt1, stronger effect = lower value 1.01 | locus YHR129C, strain ARP1, stronger effect = lower value 1.01 | locus YHR142W, strain chs7, stronger effect = lower value 1.01 | locus YHR200W, strain rpn10, stronger effect = lower value 1.02 | locus YIL066C, strain RNR3, stronger effect = lower value 1.02 | locus YIL073C, strain SPO22, stronger effect = lower value 1.1 | locus YIL125W, strain kgd1, stronger effect = lower value 1.01 | locus YIR030C, strain dcg1, stronger effect = lower value 1.01 | locus YJL092W, strain hpr5, stronger effect = lower value 1 | locus YJL095W, strain BCK1 (second series), stronger effect = lower value 0.989 | locus YJL095W, strain BCK1, stronger effect = lower value 1.02 and 0.959 | locus YJL115W, strain asf1, stronger effect = lower value 0.98 | locus YJL129C, strain trk1, stronger effect = lower value 1 | locus YJL134W, strain LCB3, stronger effect = lower value 1.01 | locus YJL154C, strain vps35, stronger effect = lower value 0.984 | locus YJL164C, strain tpk1, stronger effect = lower value 1 | locus YJL166W, strain qcr8, stronger effect = lower value 0.996 | locus YJL168C, strain set2, stronger effect = lower value 1.01 | locus YJL187C, strain SWE1 (second series), stronger effect = lower value 1.01 | locus YJR043C, strain POL32, stronger effect = lower value 1.08 | locus YJR066W, strain TOR1, stronger effect = lower value 0.945
